Results from PubChem BioAssay AID1578 (Sanford-Burnham Center for Chemical Genomics, 2009).
The campaign covered roughly 290,000 compounds. About 3,000 (1%) were called active. No stated cut-off is given here; in the data, active means inhibition mostly above about 36% (no sharp cut-off); inactive means mostly below about 34%. The full list was thinned out, with actives kept by preference.

Experiment: NOD1 signaling inhibitors, primary screen, cell-based, luminescence, uHTS (AID 1578);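 further: HEK-293T reporter cells stimulated with the NOD1 agonist gamma-tri-DAP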
Conditions: NOD1-driven NF-kB luciferase reporter cells, at 4 µM, active compounds read high

Row | Compound | inhibition
1 | COC(=O)CSc1ncnc2c1cnn2Cc1ccccc1 | 13.7% (inactive)
2 | CSc1nc2sc(-c3ccccc3)cc2c(=O)n1N | -13.6% (inactive)
3 | CCOC(=O)c1c(CSc2ccccc2)oc2ccc(O)cc12 | 98.6% (active)
4 | Cc1ccc(C)c(SCC(=O)NNC(=O)c2ccccc2)c1 | -14.3% (inactive)
5 | O=C(Nc1nc(-c2ccc3c(c2)OCO3)cs1)C1CC1 | -36.4% (inactive)
6 | Fc1ccc(-c2ccnn2-c2ccccc2)cc1 | -18.4% (inactive)
7 | Cc1ccc(-c2ccc(/C=N/n3cnnc3)o2)cc1Cl | -11.3% (inactive)
8 | CCOC(=O)N1CCN(Cc2cc(Cl)c3cccnc3c2O)CC1 | -1.5% (inactive)
9 | CC(=O)c1sc(Nc2nc3ccc(F)cc3s2)nc1C | -20.9% (inactive)
10 | O=C(NC12CC3CC(CC(C3)C1)C2)N1CCN(c2ccccc2)CC1 | -18% (inactive)
11 | C/C(=N\Nc1nc2ccccc2[nH]1)c1cc2ccccc2o1 | -21.6% (inactive)
12 | C=CCn1c2ccccc2c2nnc(SCCCn3c(=O)[nH]c4ccccc43)nc21 | 60.9% (active)
13 | Cc1cc(SCC(=O)c2cccs2)n2nc(C)c(-c3ccc(Cl)cc3)c2n1 | 79.4% (active)
14 | COc1ccccc1C(=O)NCCC(=O)NCCOc1ccccc1 | 7.7% (inactive)
15 | OCCNCCCCOc1cccc(Br)c1 | 75.8% (active)
16 | COC(=O)CN1C(=O)C2(C(C#N)=C(N)Oc3ccccc32)C2=C1CC(C)(C)CC2=O (stereo not drawn) | 1.7% (inactive)
17 | COCCCNC(c1ccccc1)c1ccncc1 (stereo not drawn) | -23.2% (inactive)
18 | CC(=O)Nc1ccc(C(=O)c2ccccc2)cc1 | -1% (inactive)
19 | COc1ccc(-n2c(Cc3cccn3C)nnc2SCC(=O)Nc2ccccc2OC)cc1 | 55% (inactive)
20 | O=C(CCc1ccccc1)NC(NC(=S)Nc1ccc(Cl)cc1)C(Cl)(Cl)Cl (stereo not drawn) | 19.9% (inactive)
21 | O=C(C[N+]1(CC#Cc2ccccc2)CCOCC1)c1ccccc1 | -26.9% (inactive)
22 | O=C(Nc1ccc(OCC(F)(F)C(F)F)c(C(F)(F)F)c1)c1ccccc1O | 77.1% (active)
23 | Oc1[nH]c2c(Cl)cc(Cl)cc2c1N=NC(=S)NCC1CCCO1 (stereo not drawn) | 104% (active)
24 | COc1ccc(OC)c(C(=O)NC(CC(N)=O)c2ccc(N3CCC(N4CCCC4)CC3)c([N+](=O)[O-])c2)c1 (stereo not drawn) | 5.4% (inactive)
25 | COc1ccccc1CNc1ncnc2cc(OC)c(OC)cc12 | -12.1% (inactive)

Row | Compound | inhibition
26 | COc1ccc(NC(=O)N2CCC(O)(c3cccnc3)CC2)c(OC)c1 | 15.9% (inactive)
27 | CCCC[C@@H]1CNC(=S)N1CCC12CC3CC(CC(C3)C1)C2 | -25.1% (inactive)
28 | CCOc1cc(/C=C2/C(=O)ON=C2C)cc(Br)c1O | 25.8% (inactive)
29 | CC(NS(=O)(=O)c1ccc(Br)cc1)c1ccccc1 (stereo not drawn) | -16.8% (inactive)
30 | CCc1cc2c(=O)[nH]c(-c3ccncc3)nc2s1 | 29.8% (inactive)
31 | C=C1CCC[C@]2(C)C[C@H]3OC(=O)C(CN(Cc4ccc(OC)c(OC)c4)CC(C)O)[C@H]3CC12 (stereo partly drawn) | 33.5% (active)
32 | CN(c1ccccc1)S(=O)(=O)c1ccc(Cl)c(C(=O)Nc2ccc(-c3nc4ccccc4[nH]3)cc2)c1 | 4.8% (inactive)
33 | CSC1=C(C#N)C(c2ccccc2Cl)C(C(=O)c2cccs2)C(O)(C(F)(F)F)N1 (stereo not drawn) | -8.1% (inactive)
34 | CCCc1nnc(NC(=O)Cn2c(=O)oc3cc(Br)ccc32)s1 | -17.9% (inactive)
35 | C/C(CC(=O)Nc1ccc2c(c1)OCCO2)=N\NC(=O)Cc1ccc(Cl)cc1 | -8.8% (inactive)
36 | CC(C)OC(=O)CC(=O)CSc1nc2c(cc1C#N)CCCCC2 | -26.3% (inactive)
37 | COc1ccc(CCNC(=O)CNC(=O)c2nn(-c3ccc(OC)c(OC)c3)c(=O)c3ccccc23)cc1OC | -4.9% (inactive)
38 | COC(=O)C(C)n1cnc2c(nnn2-c2ccccc2)c1=O (stereo not drawn) | -9.8% (inactive)
39 | CCOC(=O)N1CCN(C(=O)c2c[nH]c3ccc(S(=O)(=O)N(C)c4ccc(F)cc4)cc3c2=O)CC1 | -23.5% (inactive)
40 | CCN1C(=O)/C(=c2\o/c(=C3\C=Cc4ccccc4N3CC)c(=O)n2CC)SC1=S | 4.4% (inactive)
41 | COc1ccc(-c2nnc(-c3cccnc3)o2)cc1OC | -21.1% (inactive)
42 | O=C(Nc1nc(-c2ccc(-c3ccccc3)cc2)cs1)c1cc([N+](=O)[O-])ccc1N1CCOCC1 | -31.8% (inactive)
43 | c1ccc(-n2c(SCC3CCCCO3)nnc2-c2cnccn2)cc1 (stereo not drawn) | 11.8% (inactive)
44 | O=C(O)c1ccc(/C=C(\c2nc3ccccc3[nH]2)c2nc3ccccc3s2)cc1 | 4.6% (inactive)
45 | O=C(Cn1c(=O)oc2ccccc21)NC(=O)NCc1ccco1 | -3.9% (inactive)
46 | C=C1/C(=C\C=C2/CCC[C@]3(C)[C@@H]([C@H](C)CCCC(C)(C)O)CC[C@@H]23)C[C@@H](O)C[C@@H]1O | 65.6% (active)
47 | COc1cc(-c2c(-c3cc(OC)c(OC)c(OC)c3)noc2C)ccc1F | -21.2% (inactive)
48 | CC(C)c1ccc(Nc2nc(Cl)nc(Cl)n2)cc1 | -33% (inactive)
49 | COC(CNC(=O)c1cn(C)c2ccc(S(=O)(=O)N(C)C3CCCCC3)cc2c1=O)OC | -18.2% (inactive)
50 | COc1ccc(Sc2ccc(/C=C3\C(=O)NN(c4ccccc4)C3=O)o2)cc1 | -2.5% (inactive)

Row | Compound | inhibition
51 | CCc1nnc(NS(=O)(=O)c2ccc(NC(=S)NC(=O)c3ccc(OC)c(OC)c3)cc2)s1 | -10.1% (inactive)
52 | CC1CCCCC1NC(=S)Nc1ccc(Cl)cc1Cl (stereo not drawn) | 42.2% (active)
53 | C=CCN1C(=O)N/C(=C/c2ccc(C)o2)C1=O | -35.1% (inactive)
54 | COc1ccc(C(=O)NC2CCN(CC(=O)NCc3ccccc3F)CC2)cc1 | -30.3% (inactive)
55 | CS(=O)(=O)N1CCN(C(=O)COc2ccc3ccccc3c2)CC1 | 6.1% (inactive)
56 | O=C(O)C(=O)/C(=C\c1cccc2ccccc12)c1ccc2ccccc2n1 | 2.3% (inactive)
57 | CCN(CC)S(=O)(=O)c1ccc(F)cc1 | 71.7% (active)
58 | CC1=C(C)C(=O)C(CCCCC#CCCCC#CCO)=C(C)C1=O | -6.7% (inactive)
59 | CC1CC(NC(=O)Cc2ccc(Br)cc2)CC(C)(C)C1 (stereo not drawn) | -9.8% (inactive)
60 | c1ccc(-c2csc3ncnc(NCC4COc5ccccc5O4)c23)cc1 (stereo not drawn) | 75.2% (active)
61 | Fc1ccccc1Cc1nnc2n1N=C(c1ccc(Cl)cc1)CS2 | -16% (inactive)
62 | Cc1cccc(C(=O)NC(=O)Nc2c(C)cc(C)nc2C)c1 | -46.9% (inactive)
63 | COc1ccc(C(=O)Nn2c(SCC(=O)c3ccccc3)nc3ccccc3c2=O)cc1 | 43.6% (inactive)
64 | O=C(Oc1ccc2ccc(=O)oc2c1)c1ccc([N+](=O)[O-])cc1 | -9.4% (inactive)
65 | Cc1ccc2nc(NC(=O)c3ccc(OCC4CCCO4)cc3)sc2c1 (stereo not drawn) | 3.2% (inactive)
66 | Oc1c(Br)cc(/C=N/n2c(-c3ccccc3)n[nH]c2=S)c(Br)c1O | -1.1% (inactive)
67 | Cc1c(C(C)C)c(=O)n(-c2ccc(S(=O)(=O)NC3CC3)cc2)n1C | -14.8% (inactive)
68 | O=C(CSc1nnc(NC2CCCCC2)s1)Nc1ccc2c(c1)C(=O)c1ccccc1C2=O | -43.3% (inactive)
69 | COc1ccc2cnn(-c3ccc(OC(F)(F)F)cc3)c(=O)c2c1OC | -0.3% (inactive)
70 | Nc1nc(SCC(=O)Nc2ncc(C(F)(F)F)cc2Cl)n[nH]1 | 65.2% (active)
71 | C(=C\c1ccncc1)/c1ccccc1 | -7.3% (inactive)
72 | COCCN(Cc1cc2cc(C)ccc2n2nnnc12)C(=S)Nc1ccc(C)cc1 | 10.5% (inactive)
73 | Cc1ccc(-n2c(C)n[nH]c2=S)cc1C | 3.4% (inactive)
74 | CCN(CC)c1ccc(/C=C(\C#N)c2ccccn2)cc1 | -55.6% (inactive)
75 | Cc1cccc(C)c1NC(=S)NCCc1ccc(O)c(O)c1 | -28.1% (inactive)

Row | Compound | inhibition
76 | Cc1cccc(C(=O)NC(=S)NCc2cccnc2)c1 | -31.1% (inactive)
77 | O=C(c1ccc(-c2nc3ccccc3s2)s1)N1CCOCC1 | 82.9% (active)
78 | O=C(Nc1ncn[nH]1)c1ccccc1O | 1.8% (inactive)
79 | C=CCn1c(/N=C/c2ccc(OC)cc2)nc2ccccc21 | -6.3% (inactive)
80 | Cc1ccccc1NC(=S)N1CCN(Cc2ccc3c(c2)OCO3)CC1 | -15.3% (inactive)
81 | C[C@@H]1CC=C[C@H]2[C@H]1C(=O)N(Cc1ccccc1)[C@H]2c1ccc(-c2ccoc2)cc1F | -2.6% (inactive)
82 | O=S(=O)(NCc1ccc2c(c1)OCO2)c1c(F)cc(F)cc1Br | -29.4% (inactive)
83 | CCC1=Nc2cc(C(=O)NCC3CCCO3)ccc2Sc2ccc(Br)cc21 (stereo not drawn) | 51.7% (active)
84 | CC1=CC(C)(C)Nc2ccc(OC(=O)CN3C(=O)c4ccccc4C3=O)cc21 | 21.8% (inactive)
85 | CCCCCCN1C=CC(=C2C(=O)c3ccccc3C2=O)C=C1 | 80.8% (active)
86 | CN(C)S(=O)(=O)c1ccc(-c2csc(N/N=C/c3ccc(O)cc3)n2)cc1 | 12.3% (inactive)
87 | CCS(=O)(=O)c1ccc(OC)c(N=Nc2ccc(O)c3ncccc23)c1 | 24.1% (inactive)
88 | O=C(O)C1CC1(c1ccccc1)c1ccccc1 (stereo not drawn) | -21.6% (inactive)
89 | O=C(Cc1ccccc1F)OCN1C(=O)c2ccccc2C1=O | -15.6% (inactive)
90 | CCCCOc1ccccc1C(=O)N(Cc1ccco1)C1CCS(=O)(=O)C1 (stereo not drawn) | 25.4% (inactive)
91 | CC(CNC(=O)COc1ccccc1)OC(=O)Nc1cccc(Cl)c1 (stereo not drawn) | 16.6% (inactive)
92 | COc1cc(/C=C2/CC/C(=C/c3ccc(O)c(OC)c3)C2=O)ccc1O | 20.8% (inactive)
93 | CCCCCCC(=O)Nc1ccc(Cl)cn1 | -24.4% (inactive)
94 | CCN(CC)CCCN1C=C2C(=O)C(C)(OC(=O)C3CCCC3)C(=O)C=C2C=C1c1ccsc1 (stereo not drawn) | -2% (inactive)
95 | Cc1cc(C)c(C#N)c(SCc2cc3c(cc2Cl)OCO3)n1 | 26.9% (inactive)
96 | O=C(NCc1ccccc1)C(=O)Nc1cccc(C(=O)O)c1 | 39.8% (active)
97 | COc1cc2ncnc(NCc3cc(F)ccc3F)c2cc1OC | 0.3% (inactive)
98 | CCOC(=O)CC1C(=O)NCCN1c1nc2c(C)cccn2c(=O)c1/C=C1\SC(=S)N(CC(C)C)C1=O (stereo not drawn) | 32% (active)
